PubChem BioAssay (NCATS)
Records with an inconclusive call do not appear. Where a call stands in place of a potency, no number is given. The source made the active and inactive calls. The call rests on the fitted dose curve; in most records, active means well fitted curve in the direction sought with a large enough effect; inconclusive means small, poorly fitted or top-dose-only effect, or another doubt; inactive means no such curve, though single readings can be large; an effect the other way counts as inactive or inconclusive.

What follows are compounds tested against Aldehyde dehydrogenase, mitochondrial (Homo sapiens) (UniProt P05091) (assay: qHTS for Inhibitors of the Aldehyde Dehydrogenase Family (ALDH2) Primary screen (AID 2061308; further: nearly all actives have a fitted effect of over 55% in size)). Details: ALDH2 enzyme inhibition qHTS, 1536-well; series mostly up to 56 µM.
`O=C(/C=C/c1ccc(O)c(O)c1)O[C@H]1[C@H](OC2CCCCC2O)O[C@H](CO)[C@@H](O)[C@@H]1O` (some centres not stated) was tested, and the Potency was “inactive”. With `COc1cc([C@H]2c3cc(O)c(OC)cc3C[C@@H](CO[C@@H]3O[C@H](CO)[C@@H](O)[C@H](O)[C@H]3O)[C@@H]2CO)ccc1O` the Potency was “inactive”. For `CC(C)=C1CC2C(CCC2(C)O)C(C)(O)CC1=O` (configuration not stated), the Potency was “inactive”.

What follows are compounds tested against Retinaldehyde dehydrogenase 3 (Homo sapiens) (UniProt P47895) (assay: qHTS for Inhibitors of the Aldehyde Dehydrogenase Family (ALDH1A3) Confirmatory screens (AID 2061311; further: nearly all actives have a fitted effect of over 60% in size; further: potency means the concentration at half of the fitted maximal effect)). Details: ALDH inhibition qHTS; series mostly up to 46 µM.
For `CCOC(=O)C1=C(N)Oc2ccc(Br)cc2C1C(C#N)C(=O)OCC` (configuration not stated), the Potency was 11.3 µM (active). With `Cn1cc(Nc2cnccc2C(=O)O)c2cccnc21` the Potency was “inactive”. For `Clc1ncoc1-c1c[nH]c2ccccc12`, the Potency was “inactive”. For `COc1ccc(-c2ccn(CC[C@](C)(C(=O)NO)S(C)(=O)=O)c(=O)c2)c(F)c1`, the Potency was 7.98 µM (active). In the case of `Cc1ccc(NC(=O)N2CCN(c3nc(N)nc4sc(-c5cccnc5)nc34)CC2)cc1`, the Potency is reported as 2.52 µM (active). With `O=C(O)c1cc(O[C@@H]2O[C@H](CO[C@@H]3OC[C@@H](O)[C@H](O)[C@H]3O)[C@@H](O)[C@H](O)[C@H]2O)c2ccccc2c1O` the Potency was 1.38 µM (active). In the case of `O=C1NC(=O)C(c2cn(-c3ccccc3)nc2-c2ccc(F)cc2)N1` (configuration not stated), the Potency is reported as “inactive”. `Oc1ccc(Nc2nc(-c3ccc(Cl)cc3)cs2)cc1` was tested, and the Potency was “inactive”. With `Cc1ccc(CN2CCNCC2)cc1NC(=O)CNc1ccc(F)c(F)c1` the Potency was “inactive”. In the case of `C=CC(=O)Nc1cccc(Nc2nc(Nc3ccc(Oc4ccnc(C(=O)NC)c4)cc3)ncc2F)c1`, the Potency is reported as “inactive”. With `O=C(O)c1cn(C2CC2)c2cc(N3C[C@@H]4C[C@H]3CN4)c(F)cc2c1=O` the Potency was “inactive”. For `COc1ccc(NC(=O)c2ccc(-c3ccc(C(N)=O)cc3C)cc2)cc1N1CCN(C)CC1`, the Potency was “inactive”. `CCOC(=O)C1=C(N)Oc2ccc(Cl)cc2C1C(C#N)C(=O)OCC` (configuration not stated) was tested, and the Potency was 12.7 µM (active). With `CN1CCN(C(=O)CN[C@@H]2C[C@H]2c2ccc(OCc3ccccc3)cc2)CC1` the Potency was 3.98 µM (active). `O=C(/C=C/c1ccc(O)c(O)c1)O[C@H]1[C@H](OC2CCCCC2O)O[C@H](CO)[C@@H](O)[C@@H]1O` (some centres not stated) was tested, and the Potency was 11 µM (active).

These compounds were tested against Retinaldehyde dehydrogenase 3 (Homo sapiens) (UniProt P47895) (assay: qHTS for Inhibitors of the Aldehyde Dehydrogenase Family (ALDH1A3) Validation screen (AID 2061312; further: nearly all actives have a fitted effect of over 45% in size; further: potency means the concentration at half of the fitted maximal effect)). Details: ALDH1A3 enzyme inhibition qHTS validation, fluorescence; series mostly up to 84.7 µM.
With `CN(C)c1cccc(Oc2cnc(Nc3cccc(O)c3)nc2)c1` the Potency was 8.91 µM (active). For `CCOC(=O)C1=C(N)Oc2ccc(Br)cc2C1C(C#N)C(=O)OCC` (configuration not stated), the Potency was “inactive”. With `Cc1ccc(NC(=O)N2CCN(c3nc(N)nc4sc(-c5cccnc5)nc34)CC2)cc1` the Potency was 2.82 µM (active). For `Cn1cc(-c2ccncc2)c(-c2ccc(OCc3ccc4ccccc4n3)cc2)n1`, the Potency was “inactive”. In the case of `Cc1[nH]c(/C=C2\C(=O)Nc3cc(-c4ccccc4)ccc32)c(C)c1CCC(=O)O`, the Potency is reported as “inactive”. In the case of `Nc1cccc(CNC(=O)c2ccc(Oc3ccc(OCc4cccc(F)c4)cc3)nc2)c1`, the Potency is reported as “inactive”. With `COc1ccc(NC(=O)c2ccc(-c3ccc(C(N)=O)cc3C)cc2)cc1N1CCN(C)CC1` the Potency was “inactive”. `CCOC(=O)C1=C(N)Oc2ccc(Cl)cc2C1C(C#N)C(=O)OCC` (configuration not stated) was tested, and the Potency was “inactive”. With `CN1CCN(C(=O)CN[C@@H]2C[C@H]2c2ccc(OCc3ccccc3)cc2)CC1` the Potency was 1.41 µM (active).
